High-throughput results from PubChem.
Hits are enriched below; roughly 1.7% of the tested compounds scored in any of these assays.
PrP 5UTR inh – suppresses PrP 5' UTR mRNA reporter expression; cell-based PrP 5' UTR mRNA reporter, plate reader; inhibition, % (no concentration beside the values); 0.35% of 340,000 active; AID 488862; in the data active = inhibition above about 52%; also: 0 = median of the neutral control wells
SSB-PriA inh – inhibitors of Klebsiella pneumoniae PriA binding to SSB C-terminal tail. inhibition, % at 33 µM. AID 1272365. 0.6% of 430,000 active. AlphaScreen SSBct-PriA binding, biotinylated peptide; in the data active = inhibition mostly above about 37%, no sharp cut-off; inactive = mostly below about 20%;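 also: plate controls were negative control peptide for no effect and reference peptide for full effect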
PrPC TRFRET – cell surface PrPC inhibition, primary TR-FRET screen; TR-FRET read-out; 0.43% of 370,000 active; inhibition, % at 13.8 µM; in the data active = inhibition above about 24%; also: 0% = median of the test wells and 100% = reference compound wells
PfHsp40 rescue – compounds rescuing yeast from Plasmodium falciparum HSP40 toxicity; S. cerevisiae expressing PfHsp40, growth rescue, ATP luminescence; growth rescue, % at 12.5 µM; 0.68% of 340,000 active; AID 504582; in the data active = growth rescue above about 28%, passing the limit was not always enough;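 also: yeast W303a lacking pdr1 and pdr3 grown in galactose medium; growth measured after three days at 30 °C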
BJeLR viability – BJeLR cell viability loss | inhibition, % (no concentration beside the values) | BJeLR (HRASV12) viability, CellTiter-Glo ATP luminescence, 48 h | 0.17% of 300,000 active; in the data active = inhibition above about 50%
Y pestis TopoI – Y. pestis Topo-I inhibition via cleavage products; Y. pestis Topo-I cleavage product accumulation, plate reader; activity, % at 10 µM; 0.064% of 360,000 active; in the data active = activity above about 50%, passing the limit was not always enough
* = called active by the depositor; ? = inconclusive; . = no result given; ! = not confirmed by another sample.

SMILES	PrP 5UTR inh	SSB-PriA inh	PrPC TRFRET	PfHsp40 rescue	BJeLR viability	Y pestis TopoI
O=[N+]([O-])c1ccccc1NCCOc1ccccc1	-140.9	38.6*	-7.1	1.8	-0.6	4.1
CC(C)C(=O)N1CCCc2ccc(NC(=O)C(=O)NCCC3=CCCCC3)cc21	.	1.0	.	.	.	.
O=S(=O)(NCCCn1ccnc1)c1cccc2cnccc12	.	41.0*	.	.	.	.
COc1ccc(Cl)cc1NC(=O)CSc1nccn1Cc1ccc2c(c1)OCO2	.	45.0*	.	.	.	.
O=C(NCC1CCN(c2ccncc2)CC1)C(=O)Nc1cccc(C(F)(F)F)c1	.	-19.0	.	.	.	.
COc1ccc(NC(=O)CSc2ccc(-c3ccccn3)nn2)cc1OC	-49.8	71.9*	-6.1	215.2*	15.5	1.5
COc1cc(OC)c(NCCC(=O)c2cccs2)cc1Cl	.	90.0	.	.	.	.
O=C(Nc1ccccc1C(F)(F)F)NC(c1cccnc1)C1CCOCC1 (stereo not given)	.	9.0	.	.	.	.
Cc1ccccc1-c1cc(-c2ccccc2O)on1	.	-131.3	8.0	31.7*	6.0	-10.2
COC(=O)c1ccc(CN2C(=O)c3ccccc3C2=O)cc1	-21.5	-0.7	-1.9	-1.0	0.1	-0.3
COc1ccccc1OC(C)C(=O)Nc1nc(-c2ccc(S(=O)(=O)N3CCOCC3)cc2)cs1 (stereo not given)	-16.4	-4.3	7.2	-1.0	3.5	39.5
CCCCCn1c(NS(=O)(=O)c2ccc3ccccc3c2)c(S(=O)(=O)c2ccc(C)cc2)c2nc3ccccc3nc21	.	62.2*	.	.	.	.
N#Cc1c(/N=C/c2cc3ccccc3s2)sc2c1CCC2	-119.0	.	3.6	0.3	-4.2	-2.8
CCc1cccc(-n2ccn(Cc3ccccc3F)c(=O)c2=O)c1	.	16.0	.	.	.	.
COc1ccc(/C=N/Nc2cc(C)nc(-n3nc(C)cc3C)n2)c(OC)c1	7.8	.	9.9	178.0*	12.9	16.5
Oc1c(Cl)cc(Cl)c2c1NCCC2	-14.7	-1.5	-3.0	86.7*	-7.6	-13.0
CC(OC(=O)CCC1CCCC1)C(=O)Nc1ccccc1[N+](=O)[O-] (stereo not given)	-1.6	42.7*	-2.5	1.1	-2.1	35.3
CCOC(=O)c1c(N2C(=O)CC(Sc3ccccc3C(=O)O)C2=O)sc2c1CCCC2 (stereo not given)	-22.2	6.5	0.9	41.0*	6.0	16.4
CCN(CC)c1ccc(C=NNC(=O)c2cccc(S(=O)(=O)N3CCOCC3)c2)c(O)c1	.	-11.9	.	.	.	.
CC(C)(C)NC(=O)N1CCC(CNC(=O)C(=O)Nc2cc3c4c(c2)CCC(=O)N4CCC3)CC1	.	-17.0	.	.	.	.
O=C(NCc1cccnc1)N(c1ccccc1)c1ccccc1	.	37.0*	.	.	.	.
COc1ccc(NC(=S)Nc2ccccc2)cc1	-25.2	-9.5	6.2	-0.6	-2.1	0.7
O=C(Nc1ccc2nc3n(c(=O)c2c1)CCCCC3)c1cc([N+](=O)[O-])ccc1F	-4.5	4.4	-25.8	1.0	8.0	3.0
Cn1nccc1C(=O)Nc1nc(-c2ccccn2)cs1	.	97.0*	.	.	.	.
O=C(N1CC(Oc2nccs2)C1)C1(c2ccccc2)CCOCC1	.	0.0	.	.	.	.
SMILES	PrP 5UTR inh	SSB-PriA inh	PrPC TRFRET	PfHsp40 rescue	BJeLR viability	Y pestis TopoI
CN1CCN(Cc2nc3c(c(=O)n(C)c(=O)n3C)n2CCCc2ccccc2)CC1	-23.0	-20.2	-4.2	-0.2	-0.9	-2.7
COc1cc2cnc(-c3ccccc3)c(C(=O)c3ccc(F)cc3)c2cc1OC	-1.9	18.7	-6.4	411.4*	.	35.2
OCc1ccc(O)c2ncccc12	8.1	79.8*	-6.3	?	27.1	2.7
CCOc1ccc(CSC(=N)N)cc1	-11.9	-16.6	6.3	0.4	0.8	-3.4
c1ccc(-c2nc3ccccc3[nH]2)cc1	-43.1	-12.5	2.7	-0.5	5.6	18.9
O=[N+]([O-])c1ccc(-c2cnc(SCc3ccccc3Cl)[nH]2)cc1	-29.5	38.9*	-3.8	149.3*	1.0	-28.0
CN(C)CCNC(=O)c1cc2c(s1)-c1ccc(Cl)cc1SC2	17.0	-10.3	-5.3	4.7	78.7*	-29.6
Cc1cc2c(=Cc3ccc(N(C)C)cc3)c3ccccc3n2[n+]1C	-22.4	-14.8	-33.5	179.6*	.	-34.5
Cc1noc(-c2cccn(CC(=O)NCCC3=CCCCC3)c2=O)n1	.	-15.0	.	.	.	.
Cc1ccc(S(=O)(=O)Nc2c(S(=O)(=O)c3ccc(C)cc3)c3nc4ccccc4nc3n2CCC(C)C)cc1	.	62.5*	.	.	.	.
O=C(NNC(=O)c1ccccc1[N+](=O)[O-])c1ccccn1	-9.9	-16.0	-10.4	-0.7	4.4	3.3
Oc1ccc(F)c2cccnc12	-0.5	81.2*	-2.3	-1.0	2.6	-1.7
Cc1ccc(C)c2sc(NC(=O)C3CCCN3S(=O)(=O)c3cccs3)nc12 (stereo not given)	.	5.0	.	.	.	.
Cc1ccc(/C=N/NC(=O)CNC(=O)C23CC4CC(CC(C4)C2)C3)o1	.	9.0	.	.	.	.
COc1cccc(C(=O)N2CCN(C[C@H](O)c3cccs3)CC2)c1	.	2.0	.	.	.	.
O=C(Nc1cccc(Cl)c1)c1ccc2c(c1)OCCO2	-86.1	-10.0	5.0	80.8*	0.4	-4.4
COc1ccc(S(=O)(=O)CCCC(=O)N(Cc2ccccc2)c2nc3ccc(F)cc3s2)cc1	.	5.0	.	.	.	.
Cc1ccc(-c2nc(C#N)c(N3CCCCC3)o2)cc1	-5.6	86.8*!	-8.1	0.1	-3.0	8.2
O=C(Nc1ncc([N+](=O)[O-])s1)c1ccc2c(c1)OCO2	68.9*	1.3	-15.3	-3.7	34.2	-2.2
CC(C)c1onc(C(=O)N2CCN(c3ccccc3)CC2)c1[N+](=O)[O-]	-8.3	-8.4	-3.7	0.7	7.8	-8.7
O=C(Nc1nnc(SCc2ccc(Cl)cc2)s1)c1ccc2c(c1)OCO2	.	3.0	.	.	.	.
O=C(O)CCc1ccc(O)c2ncccc12	.	113.5*	.	.	.	.
COc1cccc(-c2cn3c(C(=O)N4CCN(c5ccccc5OC)CC4)csc3n2)c1	.	20.0	.	.	.	.
Cc1ccc(CN2c3ccccc3C(=O)/C(=C\Nc3ccc(NC(=O)c4ccco4)cc3)S2(=O)=O)cc1	.	-11.0	.	.	.	.
Cc1c(-n2c(-c3ccccc3)csc2=NC(=O)c2ccccc2)c(=O)n(-c2ccccc2)n1C	.	44.0*	.	.	.	.
SMILES	PrP 5UTR inh	SSB-PriA inh	PrPC TRFRET	PfHsp40 rescue	BJeLR viability	Y pestis TopoI
CN(C)/N=C/c1ccc([N+](=O)[O-])cc1[N+](=O)[O-]	-5.8	.	-15.4	30.8*	-3.6	-5.0
O=C(Nc1nc2ccc(Cl)cc2s1)c1ccc(N2C(=O)CCC2=O)cc1	.	-22.0	.	.	.	.
CCOC(=O)c1cnc(=O)[nH]c1N	.	0.0	.	.	.	.
CC(C)CNC(=O)C(=O)NNC(=O)C1CCCCC1	-3.9	-0.2	-3.7	0.5	4.2	-2.5
Cc1ccc(C)c(S(=O)(=O)N2CCN(Cc3ccc(O)c4ncccc34)CC2)c1	26.6	-1.6	8.0	322.8*	15.6	29.5
COc1ccccc1C(=O)NNC(=S)NC(=O)c1cc(OC)c(OC)c(OC)c1	-9.0	-13.2	2.2	61.6*	0.6	7.7
Cc1onc(-c2ccccc2Cl)c1C(=O)Nc1nnc(-c2cccs2)o1	.	38.0*	.	.	.	.
N#Cc1c(N=Cc2cccs2)sc2c1CCCC2	.	38.0*	.	.	.	.
